Screening data deposited in PubChem by National Center for Advancing Translational Sciences (NCATS).
ELG1 genotox: induces genotoxicity in HEK293T cells with luciferase-tagged ELG1; HEK293T ELG1-luciferase reporter, luminescence, 16 h; Potency, µM (series often up to 46 µM), for inactives: top-dose activity change, positive = activation, usual class: activators; 1.3% of 330,000 active; note: % of control where 0% means no effect; nearly all actives have a fitted effect of over 60% in size
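Quantitative HTS format in 1536-well plates. HEK293T ELG1-luciferase reporter cells receive test compound and are incubated 16 hr at 37 °C, 5% CO2; ONE-Glo added, 30 min room temperature, then luminescence read.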
SMN2 splice enh: SMN2 splice variant enhancement; HEK293 SMN2-luciferase splicing reporter, luminescence, 30-36 h; Potency, µM (titrated, usually from 46.1 µM), inactives show at the highest dose activity change, positive = activation, usual class: activators; 2.8% of 210,000 active; note: % of control where 0% means no effect; nearly all actives have a fitted effect of over 55% in size
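HEK293 cells carry an SMN2 minigene-luciferase reporter in which exon 7 inclusion puts luciferase in frame. Cells were seeded at 2000 cells/well, attached for 10-12 hours, then exposed to compounds for 30-36 hours at 37C before ONE-Glo luminescence.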
Rab9 prom act: activates the Rab9 promoter; Potency, µM (doses to about 9.22 µM), inactives show at the highest dose activation, negative = inhibition, actives largely listed as activators; Huh7 Rab9 promoter-luciferase reporter, luminescence, 24 h; 2.8% of 320,000 active; note: % of control where 0% means no effect; nearly all actives have a fitted effect of over 60% in size
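Luminescence from Amplite-detected luciferase (10 minutes, ambient) reports Rab9 promoter activation. Before that, stable Rab9-luciferase Huh7 cells (1500/well, reduced-serum OP-MEM I plus 10% FBS) were exposed to compound for 24 hours at 37C.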
FLuc modulator: inhibits or activates purified firefly luciferase, miR-21 counter-screen; P08659; purified FLuc, Km substrates, luminescence inhibition; Potency, µM (top dose mostly 57.5 µM), for the others: top-dose activity change, negative = inhibition, actives largely listed as inhibitors; 6.9% of 360,000 active; AID 588342;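 note: plate controls were vehicle for no effect and reference inhibitor for full effect; nearly all actives have a fitted effect of over 55% in size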
Target sequence (P08659 whole entry, looked up): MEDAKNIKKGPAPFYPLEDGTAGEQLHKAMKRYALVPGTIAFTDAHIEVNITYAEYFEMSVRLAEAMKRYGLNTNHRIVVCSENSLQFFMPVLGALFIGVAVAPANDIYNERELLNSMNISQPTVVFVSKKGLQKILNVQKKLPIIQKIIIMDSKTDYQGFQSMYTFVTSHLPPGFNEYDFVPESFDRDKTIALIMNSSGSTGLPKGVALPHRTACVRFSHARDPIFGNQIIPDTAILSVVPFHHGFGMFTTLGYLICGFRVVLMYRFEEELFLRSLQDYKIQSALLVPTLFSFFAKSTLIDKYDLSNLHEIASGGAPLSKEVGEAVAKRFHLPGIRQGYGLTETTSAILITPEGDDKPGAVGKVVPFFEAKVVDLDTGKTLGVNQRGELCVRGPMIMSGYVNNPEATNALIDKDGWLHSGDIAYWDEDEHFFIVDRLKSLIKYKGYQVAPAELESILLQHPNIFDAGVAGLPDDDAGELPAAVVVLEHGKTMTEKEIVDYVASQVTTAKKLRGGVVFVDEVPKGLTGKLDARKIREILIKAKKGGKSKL
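Purified P. pyralis luciferase, 10 nM final, with Km-level 10 uM D-luciferin and 10 uM ATP in 50 mM Tris acetate pH 7.5, 10 mM Mg acetate, 0.01% Tween-20, 0.05% BSA; 6-point qHTS titration about 60 µM downward; luminescence read.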
ELG1 repair inh: blocks ELG1-dependent DNA repair in HEK293T cells. HEK293T ELG1-luciferase reporter, luminescence, 16 h; DNA damage induced by 5-fluorouridine. 2.3% of 330,000 active. AID 504467. Potency, µM (titrated, usually from 46.1 µM), inactives show top-dose activity change, negative = inhibition, hits mostly inhibitors; note: % is set by controls: 0 for no effect and ±100 for the full control effect; nearly all actives have a fitted effect of over 55% in size
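Quantitative HTS, concentration-response format. 2,000 cells/well co-treated with 5-fluorouridine and compound, 16 hr in 5% CO2 at 37 °C; ONE-Glo luminescence read after 30 min.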
NPC1 promoter act: NPC1 promoter activation; Huh7 NPC1 promoter luciferase reporter, 24 h; Potency, µM (series often up to 9.22 µM), inactives show top-dose activation, actives largely listed as activators; 2.4% of 320,000 active; AID 485313; note: % of control where 0% means no effect; nearly all actives have a fitted effect of over 60% in size
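Stable NPC1-promoter luciferase Huh7 line; cpd (DMSO) 24 h, 37 °C, 5% CO2; Amplite luciferase reagent 10 min RT; luminescence readout. qHTS format.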
Starred values were filed as active, the others as inactive; u = inconclusive; x = no result given; [ ] = dose if it differs, or a comment. Compounds with a hit are over-represented: about 9.4% of the library has one in this group of screens. Calls come from the whole dose curve; as a rule, active = well fitted curve in the direction sought with a large enough effect; inconclusive = small, poorly fitted or top-dose-only effect, or another doubt; inactive = no such curve, though single readings can be large; an effect the other way counts as inactive or inconclusive. Potency is the fitted concentration of half-maximal effect.

SMILES	ELG1 genotox	SMN2 splice enh	Rab9 prom act	FLuc modulator	ELG1 repair inh	NPC1 promoter act
O=C(c1ccc(S(=O)(=O)N2CCCCC2)cc1)N1CCN(c2ccccc2F)CC1	-1.3%	-19.1%	0.9%	-0.9%	-18.9%	-5.4%
C(=N\Nc1nn2cnnc2c2ccccc12)/c1ccco1	3.8%	-27.9%	-3.5%	-12.1%	21.1%	-0.3%
COc1ccc2nc(-c3ccccc3)cc(OC)c2c1	u	u	20.4%	12µM*	u	17.9%
COc1cccc(C(=O)n2c(SC)nc3cc4c(cc32)OCCO4)c1	13.2%	12.4%	21.4%	13.5µM*	u	17.5%
Oc1ccc(Cl)cc1N=Nc1ccccc1	6.8%	x	0.0%	13.5µM*	u	-26.5%
O=C(COC(=O)CSc1ccc(Cl)cc1)NCCc1ccccc1	-0.3%	x	-1.5%	-5.2%	5.2%	1.0%
Cc1onc(NC(=O)c2ccc(Cl)cc2Cl)c1Br	u	x	3.16µM*	u	u	u
O=C(NCc1ccccc1)c1ccc(CS(=O)(=O)c2c(Cl)cccc2Cl)o1	x	-8.1%	x	-3.0%	x	x
Cc1ccc(NC(CC(=O)c2ccccc2)c2ccc(F)cc2)cc1 (stereo not drawn)	-0.7%	8.8%	0.2%	-1.0%	u	3.1%
CCOc1cc(/C=N/Nc2nn3cnnc3c3ccccc23)ccc1O	8.3%	x	17.9%	5.36µM*	u	25.3%
CC(=O)N1c2ccc(S(=O)(=O)N3CCC(C(=O)N4CCN(c5ccccc5F)CC4)CC3)cc2CC1C (stereo not drawn)	-7.7%	x	2.2%	-2.5%	20.6µM*	4.6%
O=C(NCc1ccccc1)c1ccc(-c2ccccc2C(F)(F)F)o1	8.3%	-1.9%	3.8%	u	u	-3.0%
C[C@@H]1CC2(OC(O)[C@]3(C)O[C@H]23)O[C@H]2C[C@@]3(C)[C@@H]4CC[C@H]5C(C)(C)C(O[C@@H]6OC[C@@H](O)[C@H](O)[C@H]6O)CC[C@@]56C[C@@]46CC[C@]3(C)[C@@H]12 (stereo partly drawn)	x	21.1%	x	x	x	x
COc1ccccc1N(CC(=O)Nc1cc(S(=O)(=O)N(C)C)ccc1C)S(=O)(=O)c1cccs1	-4.0%	x	x	x	23.1µM*	x
CC(CNC(=O)c1cnn(-c2ccc(F)cc2)c1-n1cccc1)c1ccccc1 (stereo not drawn)	x	x	x	-14.3%	x	x
CCN1CCN(CC(=O)Nc2cc(S(=O)(=O)N3CCCCC3)ccc2Cl)CC1	-0.8%	x	x	x	-12.2%	x
COc1ccccc1N1CCN(C(=O)c2ccc(S(=O)(=O)N3CCCCCC3)cc2)CC1	-6.8%	-0.2%	-2.0%	1.0%	14.6µM*	-1.4%
COc1cc(C(=O)Nc2sc3c(c2C(=O)O)CCC3)cc(OC)c1OC	-11.8%	x	-6.6%	-17.7%	-3.2%	-7.3%
Oc1cccc(/C=N/Nc2ncnc3c2ncn3Cc2ccccc2)c1	16.2%	3.4%	17.0%	13.5µM*	u	9.2%
COC(=O)Cc1ccc(NC(=S)NCCC(C)C)cc1	-1.6%	9.7%	2.9%	16.9µM*	1.2%	-2.8%
COCCCNC(=O)c1cccn2c(=O)c3cc4ccccc4cc3nc12	11.0%	-33.1%	18.9%	15.1µM*	u	27.1%
Cc1nc(-c2ccc(C(=O)Nc3cccc(F)c3)cc2)cs1	u	x	u	0.269µM*	u	0.0891µM*
CCCC[C@]12Cc3ccccc3C(O1)c1c(c3ccccc3oc1=O)O2	x	x	-5.0%[1.84 µM]	2.1%[11.5 µM]	x	0.4%[1.84 µM]
O=C(CSc1nc2ccccc2[nH]1)NCc1ccco1	u	15.8%	13.4%	-12.6%	u	8.3%
O=C1c2cccc3c(O)ccc(c23)C(=O)N1c1ccc(Cl)cc1	5.6%	x	0.794µM*	16.9µM*	u	3.55µM*
SMILES	ELG1 genotox	SMN2 splice enh	Rab9 prom act	FLuc modulator	ELG1 repair inh	NPC1 promoter act
COCCn1c(=O)c(-c2cc(F)cc(F)c2)nc2cnc(Nc3cccc(OC)c3)nc21	x	2.6%	x	x	x	x
O=C(O)c1cccc(NC(=O)c2ccc(COc3ccc(Cl)cc3)cc2)c1	8.2%	x	3.16µM*	6.01µM*	u	u
Cc1ccsc1/C=N/NC(=O)c1c[nH]c2ccccc12	u	u	2.51µM*	12µM*	u	4.47µM*
CC(C)CCNC(=S)Nc1ccc(Br)cc1	2.1%	21.6%	20.5%	21.3µM*	u	15.1%
Cc1ccc(/C=C2\CCC(C3CCCC3)C2=O)cc1 (stereo not drawn)	9.2µM*	22.4µM*	3.55µM*	0.477µM*	u	3.16µM*
COc1ccccc1C(=O)NCCC(=O)NC1CCC(C)CC1 (stereo not drawn)	u	x	3.98µM*	13.5µM*	u	u
Clc1ccc(Cc2ccc(SCc3ccccc3)nn2)c(Cl)c1	-5.0%	-1.3%	-0.8%	-8.5%	-0.6%	-3.0%
O=S(=O)(Nc1nc2cc3c(cc2nc1Cl)OCCO3)c1ccccc1	0.0%	4.5%	-3.0%	u	u	-1.3%
Cc1onc(-c2ccccc2)c1C(=O)OCC(=O)Nc1ccc2c(c1)OCO2	-14.8%	-18.2%	-6.4%	-0.6%	-22.3%	-2.0%
CC(=O)c1cccc(NC(=O)Cn2nc(C(F)(F)F)c3c2CCC3)c1	x	-27.6%	x	-2.5%	x	x
COc1cccc(-c2nc(NC3CCCC3)c3ccccc3n2)c1O	-6.6%	x	-3.0%	-9.6%	23.1µM*	-0.6%
CC(C)c1ccc(/C=C/C(=O)NCc2ccc(S(N)(=O)=O)cc2)cc1	0.7%	-30.6%	18.1%	13.5µM*	u	-2.4%
COc1cc(/C=c2\sc3nc(-c4ccncc4)nn3c2=O)ccc1OC(C)=O	3.9%	12.1%	-2.7%	2.69µM*	17.2%	0.4%
COc1ccc(-c2cc(C(=O)NCC3CCCO3)c3ccccc3n2)c(OC)c1 (stereo not drawn)	-9.9%	x	-3.3%	0.5%	-4.1%	-6.6%
CCOc1ccc(-n2cc(C(=O)NCCOC)c3cc(OC)c(OC)cc3c2=O)cc1	-7.0%	x	0.2%	-0.6%	7.7%	-3.1%
Cc1cccc(-n2c(O)c(C=Nc3ccccc3O)c3ccccc3c2=O)n1	-9.0%	x	0.5%	0.6%	23.1µM*	-1.9%
O=C(OCC(=O)N1CCC(Cc2ccccc2)CC1)c1ccccc1F	3.3%	x	2.1%	4.26µM*	u	0.7%
CCc1ccc(S(=O)(=O)NCc2nc3cccnc3n2Cc2ccccc2Cl)cc1	x	x	x	2.2%	x	x
COc1cc(/C=C/C(=O)N(C)CC(=O)Nc2ccccc2SC)cc(OC)c1OC	0.5%	x	x	x	16.4µM*	x
Cc1ccc(/C=C2\CCCC3=C2NC(=S)NC3c2ccc(C)cc2)cc1 (stereo not drawn)	-4.0%	-14.9%	-1.8%	-8.1%	1.6%	0.0%
COc1ccccc1CNC(=O)Cn1ncn2c(cc3sccc32)c1=O	x	1.0%	x	-0.4%	x	x
COc1ccc(NC(=O)CN2C(=O)CSc3ccc(S(=O)(=O)N(C)C)cc32)cc1OC	x	x	x	-2.7%	x	x
